For 40 sequences, PBM binding z-score results are on record in the supplement of paper PMC6555819.

The subject of the experiment is VDR:RXRa (NR concentration 270 nM, RXRa partner concentration 90 nM). Put plainly: PBM binding z-score (relative to random genomic background probes); higher = stronger binding; sequences stand for … in GC…GCGATTGACAGCGTAGAATGAAGG
As to the method: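 Protein-binding microarray (Agilent 4x180K custom design, double-stranded 60-nt probes: 5' GC cap, 34-nt variable region, 24-nt constant primer region; full probe sequence given). Purified or IVT nuclear receptor:RXRα heterodimers (3:1 NR:RXRα, mostly 270:90 nM) or homodimers were incubated for 1 h in PBS with 2% milk and no ligand, then detected with Alexa488 antibodies. Fluorescence from o1-orientation probes (~5 replicates averaged) was converted to z-scores against 500 random hg19 background probes. Variable regions are seed direct-repeat (DR0–DR5) sites, all their single-nucleotide variants and half-site ablations.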
The sequence TCGAGTAGGTTCCGGGGGCATTCAGGGATGAAGA had a PBM binding z-score of 2.54. CCTACTGGGCCAAGGTCTTTGATCAGTCAAAGCA had a PBM binding z-score of -0.509. Under CTATGTAGGTTAAGGGCGTCATTCAGTTTGAAAG stands 0.981; under CCTACTGGGCCAAGGTCATTGACCAGTCAAAGCA, 3.38; under CAAAGTAGGTCACGAAAGGTCAAAGTCGAATGAC, 6.82.

With TCGAGTAAGTTACGGGGGCATTCAGGGATGAAGA, the PBM binding z-score worked out at 3.01. To ACTAGTTGGTCAGCTGGGGTCACACACAATTCGG belongs 4.93; to TCGAGTAGGTTACAGGGGCATTCAGGGATGAAGA, 1.67; to GATACAGGGTCAATGCCAGAGTACGCGTATTGAT, 3.93.

TCGAGTAGGTTACGGGGGCCTTCAGGGATGAAGA had a PBM binding z-score of 2.11.

As to TCGAGTAGGGTACGGGGGCATTCAGGGATGAAGA, the PBM binding z-score was found to be 3.64. To CTATGTAGGTTAAGGGGGTCATTCGGTTTGAAAG belongs 7.56. The sequence TATCCTAGGTCAGATCGGGCCAGTATACGCTATA showed a PBM binding z-score of 1.51. To CTATGTAGGTTCAGGGGGTCATTCAGTTTGAAAG belongs 6.91. Under CTATGTATGTTAAGGGGGTCATTCAGTTTGAAAG stands 6.64; under CAAAGTAGGTCAAGAGGTCAAAGTCCGCTTCCCG, 6.25; under ATCTCTAGGTCAAAGTTCAGTGAATCCCGAGGAT, 4.4. To CGAACTAGGTGACCAGGACAGTGAAGAGGTTGGA belongs 0.673; to ACAGACAGGTGAGTGAAGGTCACTCAGCTGGACG, 2.73.

In the case of CCGAGTAGGTTACGAGGGGGCGTTCAGTGCGAAT, the PBM binding z-score came out at 4.72.

As for TTACCAAGGTGAAAGGTCGTTGAGGCACGCCTTG, the PBM binding z-score was 3.55. To CTCCAAAGGTCGGTTGAGGTGAGTATACGGATAA belongs 2.42. Under CTATGTAGGTTAAGGGGGTGATTCAGTTTGAAAG stands 3.99; under GGAACGAGCGCAAAGTTGATAGCATCTGTCGACG, -0.765. Under CTAACTAGGTCACCGGAAGGTCAAAGTCCGCATG stands 6.08; under CCTACTGGGCAAAAAAGGTCATTGATGCCGATAA, 4.36; under AGTCAAAGTTCAGGACGAGATAACGTAAAGCACG, 2.19. As for AGTCAAAATTCACTAGGTAACGTAAGATTCAGCT, the PBM binding z-score was 0.0665. For AATACAGGGTGATCGTAGGCCAGAGTACGCACAG, the PBM binding z-score came out at 0.0765. Under CCTTACGGGTCACGGGGTTATAGCACGACGAGCG stands 5.75; under CGAACTAGGTCACCAGGACAATGAAGAGGTTGGA, 2.21. As to CTCGAAAGGTCGTGCTCAGGTGAGTACACCAAAC, the PBM binding z-score was determined as 3.6.

Sequence CCTACTGGGCCAAAAAGGTAATTGATGCCGATAA returned a PBM binding z-score of -0.157. To CCAGACAGGTGAAAGGTAACTCACTCTGGTACGC belongs 0.767; to TATACAGGATCAAAGGCCAGAGTACGAATGTCGA, 0.61; to TCGAGTAGGTTACGGGGGCATTCAGGGATGAAGA, 4. Take CGTCTAAGGTCAAAGGTCAGTGAAGAGATGACGG: the PBM binding z-score was determined as 6.78. Under CGAACTAGGTCACCCGGACAGTGAAGAGGTTGGA stands 2.69. For the sequence ATATGTAGGTTAGCTGGAGTCATTCAGACTAGGC, the PBM binding z-score amounted to 0.533. With TCGGGTAGGTTACGGGGGCATTCAGGGATGAAGA, the PBM binding z-score was determined as 4.77.
